Reference: PubChem BioAssay (EPA / NIEHS)
Values joined by “and” are separate entries in the source; they are usually repeats but may differ in a detail not shown here. Equal values may be shown once. Results filed as inconclusive are left out. Where a structure was tested more than once in an assay, its records may differ in their call. Active and inactive are the calls of the source. How the source made its calls: active means hit-call score of the fitted dose curve at least 0.9, where 1 is the maximum; inconclusive means response in the unintended direction; inactive means score below 0.9.

Target: human Thyroid hormone Receptor beta (TRb), THRB (gene 7068) (UniProt P10828)
Assay: ATG_hTRb_XSP2: Attagene TRANS-FACTORIAL Multi-Species (XSP2) HepG2 Assay for human Thyroid hormone Receptor beta (TRb) (AID 2283840);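 further: actives raise reporter mRNA so potency reflects agonist-like gain of signal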
Method: ATG_XSP2_multi-species_TRANS is a cell-based, multiplexed assay created by modifying the existing Attagene TRANS-FACTORIAL system to include a panel of nuclear receptors from some or all the following species: human (Homo sapiens), mouse (Mus musculus), frog (Xenopus laevis), zebrafish (Danio rerio), chicken (Gallus gallus), and turtle (Chrysemys picta). The ECOTOX-FACTORIAL format uses HepG2, a human liver cell line, with measurements taken at 24 hours after chemical dosing in a 24-well plate. Xsp2 included 3 nM 6-alpha-fluorotestosterone and 1.5 nM norgestrel to stimulate the androgen receptor.ATG_hTRb_XSP2 is one of 29 assay components measured or calculated from the ATG_XSP2_multi-species_TRANS assay. It is designed to make measurements of mRNA induction, a form of inducible reporter, as detected with fluorescence intensity signals by Reverse transcription polymerase chain reaction (RT-PCR) and Capillary electrophoresis technology.The assay endpoint ATG_hTRb_XSP2 was analyzed in the positive analysis fitting direction relative to DMSO as the negative control and baseline of activity. Using a type of inducible reporter, measures of mRNA for gain-of-signal activity can be used to understand the reporter gene at the transcription factor-level as they relate to the gene TR. Furthermore, this assay endpoint can be referred to as a primary readout, because this assay has produced multiple assay endpoints where this one serves a reporter gene function. To generalize the intended target to other relatable targets, this assay endpoint is annotated to the nuclear receptor intended target family, where the subfamily is non-steroidal.
Human liver HepG2 cells are transiently transfected with multiple reporter transcription units (MRTUs) in 6-well plates using FuGene 6 reagent (Roche; 3 ml FuGene/1 mg DNA). The MRTU constructs are regulated by a cis-regulating element (promoter). […] A major difference between the CIS and TRANS system is that in CIS activities of endogenous TFs are measured, whereas the TRANS assay evaluates changes in activities of exogenous, chimeric NR-Gal4 proteins. […] At the end of 24 hour incubation, total RNA was isolated using TriZol reagent (Invitrogen). The isolated RNA is then reverse-transcribed using oligo(dT) primer and Mo-MLV reverse transcriptase (Invitrogen) with DNAse I (Ambion) treatment for 30 min. The one-tenth of the produced cDNA was amplified by PCR using Taq DNA polymerase (Invitrogen) and two reporter sequence-specific primers. The PCR products were fluorescently labeled by primer extension with 6-arboxyfluorescein (6-FAM) 5'-labeled reporter sequence-specific primer (2 min at 95 C, 20 s at 68 C and 10 min at 72 C) and these products were digested with 5U of HpaI (New England Biolabs) for 2h at 37 C. The fragments were purified using Qiaquick PCR columns (Qiagen), analyzed on an ABI 3130xL genetic analyzer (Applied Biosystems) with peak positions identified by using a set of X-rhodamine (ROX)-labeled MapMarker1000 molecular weight standards (BioVentures). The raw capillary electrophoresis data was processed using Attagraph software (Attagene).

human Thyroid hormone Receptor beta (TRb), THRB (gene 7068), sequence (P10828 whole entry, looked up): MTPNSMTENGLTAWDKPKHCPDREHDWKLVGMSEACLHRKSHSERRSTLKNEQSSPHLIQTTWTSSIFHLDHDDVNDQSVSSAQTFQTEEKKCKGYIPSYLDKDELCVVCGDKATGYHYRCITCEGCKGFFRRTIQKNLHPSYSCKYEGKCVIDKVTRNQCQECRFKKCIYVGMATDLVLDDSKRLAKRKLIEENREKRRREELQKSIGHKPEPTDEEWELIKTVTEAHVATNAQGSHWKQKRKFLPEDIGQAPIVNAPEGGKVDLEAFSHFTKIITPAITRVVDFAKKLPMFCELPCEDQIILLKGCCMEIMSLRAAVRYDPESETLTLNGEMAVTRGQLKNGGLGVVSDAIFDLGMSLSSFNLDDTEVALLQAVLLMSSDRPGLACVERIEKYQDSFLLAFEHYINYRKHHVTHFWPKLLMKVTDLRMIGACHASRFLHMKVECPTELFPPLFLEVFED

SMILES | outcome | AC50
CC(C)(C)c1cc(O)ccc1O | inactive | –
COP(=O)(OC)O/C(=C\Cl)c1cc(Cl)c(Cl)cc1Cl | inactive | –
C[C@H]1CCCC(=O)CCC/C=C/c2cc(O)cc(O)c2C(=O)O1 | inactive | –
CC(=O)C=C(C)C | inactive | –
CC12CC1(C)C(=O)N(c1cc(Cl)cc(Cl)c1)C2=O (stereo unspecified) | inactive | 63.2 µM (active)
Oc1c(I)cc(I)cc1I | – | 56.1 µM (active) and 16.2 µM (active)
C[C@]12CC[C@H](O)CC1=CC[C@@H]1[C@@H]2CC[C@]2(C)C(=O)CC[C@@H]12 | inactive | –
CC(C)C1CCC(Cc2ccc(Cl)cc2)C1(O)Cn1cncn1 (stereo unspecified) | inactive | –
O=C1C2(Cl)C3(Cl)C4(Cl)C(Cl)(Cl)C5(Cl)C3(Cl)C1(Cl)C5(Cl)C24Cl (stereo unspecified) | – | 10 µM (active)
C[C@]12CCC(=O)C[C@@H]1CC[C@@H]1[C@@H]2CC[C@]2(C)[C@@H](O)CC[C@@H]12 | – | 0.421 µM (active)
Oc1ccc(-c2ccccc2)cc1 | inactive | –
CC(C)(C)CC(C)(C)c1ccc(O)cc1 | inactive | –
Clc1ccc(C2(Cn3cncn3)CC(Br)CO2)c(Cl)c1 (stereo unspecified) | inactive | –
CC1(C)CCC(Cc2ccc(Cl)cc2)C1(O)Cn1cncn1 (stereo unspecified) | inactive | –
O=S(=O)(c1ccc(Cl)cc1)c1ccc(Cl)cc1 | – | 19.8 µM (active)
